This is part of a sample that, as a whole, favours compounds with a hit. Of some 83,000 tested, about 20% had one in any assay.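 Assay: single dose, 48 h. Readout: percent growth (0 = no net growth; negative = cell death). Active: <10.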 Unmarked numbers belong to inactive results. Active and inactive are the calls of the source.
tested on: MCF7 breast; test: NCI-60 one-dose screen, 48 h (100 = growth as untreated, 0 = no growth, -100 = all killed); conditions: 10 µM unless noted
Procedure: Growth inhibition of the MCF7 human tumor cell line is measured as a screen for anti-cancer activity. Cells are grown in 96 well plates and exposed to the test compound for 48 hours. Compounds are tested at a single concentration, which is 10^-5 M for most compounds. The reported endpoint is percent growth (GI% or GIPRCNT), where numbers from 0 - 100% represent growth inhibition, and numbers from -100% - 0 represent cell death. For example, a value of 40 represents 60% growth inhibition. A value of 0 means no net growth occurred over the course of the experiment. A value of -40 indicates 40% of cells at the beginning of the experiment died by the end of the experiment. A value of -100 means all cells are dead at the end of the experiment.
NCI-60 Human Tumor Cell Lines Screen was performed using the standard one-dose NCI protocol, which is described in more detail at https://dtp.cancer.gov/discovery_development/nci-60/default.htm.
Compounds with GIPRCNT values below 10 were considered active. Activity score was based on GIPRCNT using the following formula: […]
Score is 0 for GIPRCNT values of 100 or above, 50 for GIPRCNT values of 0, and 100 for GIPRCNT values of -100.

| Compound | growth |
| --- | --- |
| CC(=O)OC[C@]12CC[C@@H]([C@@H](C)c3nnc(-c4ccncc4)o3)[C@@H]1[C@H]1CC[C@@H]3[C@@]4(C)CC[C@H](OC(C)=O)C(C)(C)[C@@H]4CC[C@@]3(C)[C@]1(C)CC2 | 84.9% |
| CSC(SC)=C(C#N)c1nc2ccccc2s1 | 47.3% |
| O=P(O)(O)OCC1OC(n2cnc3c(NCc4ccco4)ncnc32)C(O)C1O (stereo not given) | 0.586% (active) |
| O=C1Nc2c(C(=O)O)cccc2/C1=N/c1n[nH]c(=S)s1 | 80.8% |
| COc1cc2c(c(OC)c1OC)C(=O)CC(c1cccc(NC(=O)c3ccc(C#N)cc3)c1)O2 (stereo not given) | 65.6% |
| CCCCCCCCCCCCCOC(=O)c1c(C)[nH]c(/C=C2\N=C(c3ccc[nH]3)C=C2OC)c1C | 12.2% |
| COc1ccc(/C=C/c2c(C(=O)/C=C/c3ccccc3)c(C)nc3ccccc23)cc1 | 12.8% |
| Cc1cccc2c1C[C@@]1(C2=O)C(c2ccc(C(C)(C)C)cc2)=NOS1=O (stereo not given in full) | 66.2% |
| O=C1Nc2ccccc2/C1=C/c1cccn1C(=O)c1ccc(Cl)s1 | 12.3% |
| CCN(CC)CCN1C(=O)c2cccc3c(/C=C/CN4C(=O)c5cccc6cccc(c56)C4=O)ccc(c23)C1=O | 4.8% (active) |
| C=C(C)[C@@H]1CC[C@]2(COC(C)=O)CC[C@]3(C)[C@H](CC[C@@H]4[C@@]5(C)CCCN(C(C)=O)C(C)(C)[C@@H]5CC[C@]43C)[C@@H]12 | 19.7% |
| Cc1cccc(N2CCC(=O)NC2=S)c1 | 97.1% |
| CN(C)S(=O)(=O)Oc1ccc(-c2sc3cc(OS(=O)(=O)N(C)C)ccc3c2C(=O)c2ccc(OCCN3CCCCC3)cc2)cc1 | 26.4% |
| N=C(N)c1ccc(-c2ccc(-c3ccccc3)s2)cc1 | 13.8% |
| O=c1c2c3c(sc2n2c(-c4cc(-c5ccccc5)no4)nnc2n1Cc1ccccc1)CCCC3 | 97.1% |
| O=C(Nc1ccccc1O)c1ccc(CNC(=O)c2ccsc2Nc2ccnc(C(F)(F)F)c2)cc1 | 24.5% |
| O=C(O)c1ccc(-c2ccc(/C=N/Nc3nc(Nc4ccccc4)nc(N4CCCCC4)n3)o2)cc1 | 80.1% |
| COc1ccccc1C(=O)Nc1cccc(NC(=O)c2ccoc2C)c1 | 24.6% |
| Cc1ccc(-c2csc(N(C(=O)N3CCN(c4cc5c(cc4F)c(=O)c(C(=O)O)cn5C4CC4)CC3)c3ccccc3)n2)cc1 | 7.97% (active) |
| COc1ccc(/C=C/c2ccc3ccccc3n2)c(OC)c1 | 57% |

| Compound | growth |
| --- | --- |
| CCOC(=O)c1[nH]c2c(c1C)-c1[nH]c(=O)c(S(=O)(=O)c3ccccc3)cc1SC2 | 28.2% [100 µM] |
| COc1ccc(-c2nc(-c3cn(C)c4ncccc34)cs2)cc1 | -17.8% [100 µM] (active) |
| CC1CCN(C(=S)SCC(=O)NC(=O)c2ccccc2)CC1 | 95.7% |
| CC1(C)N=C(N)N=C(N)N1c1ccc(CCCCc2ccccc2)c(Cl)c1 | 1.84% (active) |
| Cc1c2ccncc2c(C)c2c1c1cc(CO)ccc1n2C | 4.26% (active) |
| COc1ccc2c(c1)c(-c1nc(-c3c[nH]c4ncccc34)cs1)cn2CCCN1CCOCC1 | 13.3% |
| O=C(N/N=C\c1ccccc1S(=O)(=O)O)N/N=C/c1ccccc1S(=O)(=O)O | 93.4% |
| C#CCn1cnc2cnc(Nc3cccc(NC(=O)C=C)c3)nc21 | 77.4% [6.25 µM] |
| CSc1nn2c(-c3ccc4ccccc4c3)ccnc2c1C#N | 10% (active) |
| O=S(=O)(Nc1cc(Sc2cccc3cccnc23)c(O)c2ccccc12)c1ccccc1 | -54.6% (active) |
| CS(=O)(=O)Nc1cc(-c2ccc3ncc(C#N)c(Nc4ccc(F)c(Cl)c4)c3c2)cnc1Cl | 4.03% (active) |
| O=C(Nc1ncc(Cc2cc(C(F)(F)F)ccc2Cl)s1)c1cccs1 | 30% |
| Clc1ccc(-c2cc(-c3ccccc3)nc(NCCNc3ccnc4cc(Cl)ccc34)n2)cc1 | -76.8% (active) |
| O=C(/C=C/C12c3ccccc3C(c3ccccc31)C1C(=O)NC(=O)C12)c1ccc(Br)cc1 (stereo not given) | 10.1% |
| Ic1ccccc1I | 91.5% |
| O=C(N/N=C\c1cccc([N+](=O)[O-])c1)N/N=C/c1cccc([N+](=O)[O-])c1 | 66.5% |
| COc1cccc(Nc2ncnc3cc(NC(=O)CCl)ccc23)c1 | -8.63% (active) |
| Cc1ccc(C2CC(c3nc(-c4ccc(Cl)cc4)oc3C)=NN2C(=O)c2ccncc2)cc1 (stereo not given) | 84.1% |
| Fc1ccc(Cn2cc(CSc3nc4ccccc4o3)nn2)cc1 | 93.8% |
| Cc1ccc(-c2nc(/C=C3/C(=O)Nc4ccc(F)cc43)c3ccccn23)cc1 | 35.5% |
